Settings in all cases: mRNA level, 48 h; actives raise or lower the signal
Read-out in assay [1]: ATP-citrate lyase (ACLY), ACLY (gene 47)
Put plainly: LTEA_HepaRG_ACLY: Life Technologies and Expression Analysis (LTEA) Assay for ATP-citrate lyase (ACLY) using HepaRG (AID 2283466). A digest of the protocol: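 qRT-PCR readout of ACLY transcript after 48 h chemical treatment of HepaRG cells; expression normalized to three housekeeping genes. Eight-point half-log series, highest 100 uM, 0.5% DMSO vehicle. Gain or loss fitted against DMSO baseline.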

Read-out in assay [2]: Peroxisomal acyl-coenzyme A oxidase 1 (ACOX1) gene, ACOX1 (gene 51)
Put plainly: LTEA_HepaRG_ACOX1: Life Technologies and Expression Analysis (LTEA) Assay for Peroxisomal acyl-coenzyme A oxidase 1 (ACOX1) gene using HepaRG (AID 2283467). The method in brief:
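HepaRG, 48 h chemical exposure, 8-pt half-log series from 100 uM top, 0.5% DMSO vehicle, duplicates. Readout: ACOX1 mRNA by Fluidigm qRT-PCR, housekeeping-normalized; bidirectional fit vs DMSO baseline.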

Read-out in assay [3]: Alkaline Phosphatase, Placental (ALPP) gene, ALPP (gene 250)
Put plainly: LTEA_HepaRG_ALPP: Life Technologies and Expression Analysis (LTEA) Assay for Alkaline Phosphatase, Placental (ALPP) gene using HepaRG (AID 2283468). A digest of the protocol:
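qRT-PCR readout of ALPP mRNA (Fluidigm TaqMan), normalized to ACTB/GAPDH/POLR2A, after 48 h chemical exposure of HepaRG cells; 8-point half-log series, top 100 uM, 0.5% DMSO vehicle. Bidirectional curve fit versus DMSO baseline.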

Read-out in assay [4]: Bcl-2 (BAD) gene, BAD (gene 572)
Put plainly: LTEA_HepaRG_BAD: Life Technologies and Expression Analysis (LTEA) Assay for Bcl-2 (BAD) gene using HepaRG (AID 2283469). A digest of the protocol: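 HepaRG, 48 h exposure, 8-pt half-log curve from 100 uM in 0.5% DMSO, duplicates. Readout: TaqMan qRT-PCR for BAD mRNA, housekeeping-normalised (ACTB/GAPDH/POLR2A); gain or loss fitted against DMSO baseline.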

Read-out in assay [5]: Bcl-2 (BAX) gene, BAX (gene 581)
Put plainly: LTEA_HepaRG_BAX: Life Technologies and Expression Analysis (LTEA) Assay for Bcl-2 (BAX) gene using HepaRG (AID 2283470). The method in brief: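 qRT-PCR read-out of BAX mRNA, normalized to three housekeeping genes, after 48 h chemical exposure of human HepaRG cells in serum-free induction medium; eight-point half-log series, top 100 uM, 0.5% DMSO vehicle; bidirectional fit versus DMSO.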

Read-out in assay [6]: adenosine kinase (ADK) gene, ADK (gene 132)
Put plainly: LTEA_HepaRG_ADK: Life Technologies and Expression Analysis (LTEA) Assay for adenosine kinase (ADK) gene using HepaRG (AID 2283471). The method in brief:
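Following 48 h exposure of HepaRG cells in 0.5% DMSO (top concentration 100 uM, duplicate wells), ADK mRNA induction or suppression was measured by qRT-PCR, normalised to ACTB/GAPDH/POLR2A, and fitted bidirectionally relative to vehicle.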

Read-out in assay [7]: Alpha-fetoprotein (AFP) gene, AFP (gene 174)
Put plainly: LTEA_HepaRG_AFP: Life Technologies and Expression Analysis (LTEA) Assay for Alpha-fetoprotein (AFP) gene using HepaRG (AID 2283472). A digest of the protocol:
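qRT-PCR (Fluidigm TaqMan) readout of AFP transcript, normalized to three housekeeping genes, fitted bidirectionally against 0.5% DMSO baseline. HepaRG cells received chemicals for 48 h in serum-free induction medium, top concentration 100 uM, half-log steps.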

Read-out in a further assay: BCL2L11 (gene 10018)
Put plainly: LTEA_HepaRG_BCL2L11: Life Technologies and Expression Analysis (LTEA) Assay for Bcl-2 (BCL2L11) gene using HepaRG (AID 2283473). A digest of the protocol:
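HepaRG, 48 h exposure, 8-pt half-log series from 100 uM in 0.5% DMSO, duplicates; qRT-PCR (Fluidigm TaqMan) for BCL2L11, housekeeping-normalized; bidirectional curve fit relative to DMSO baseline.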

Read-out in assay [8]: Apolipoprotein A-V (APOA5) gene, APOA5 (gene 116519)
Put plainly: LTEA_HepaRG_APOA5: Life Technologies and Expression Analysis (LTEA) Assay for Apolipoprotein A-V (APOA5) gene using HepaRG (AID 2283474). A digest of the protocol: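 HepaRG, 48 h chemical exposure in serum-free induction medium, 8-pt half-log series (top 100 uM), 0.5% DMSO vehicle, duplicates. Readout: APOA5 mRNA by qRT-PCR, housekeeping-normalized; bidirectional fit vs DMSO baseline.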

Read-out in assay [9]: Apoptosis regulator Bcl-2 (Homo sapiens) (UniProt P10415)
Put plainly: LTEA_HepaRG_BCL2: Life Technologies and Expression Analysis (LTEA) Assay for Bcl-2 gene using HepaRG (AID 2283475). A digest of the protocol:
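qRT-PCR read-out (Fluidigm TaqMan) of BCL2 transcript, normalised to three housekeeping genes, after 48 h chemical exposure of HepaRG cells; 8-point half-log series, top 100 uM, 0.5% DMSO vehicle. Gain or loss of signal fitted relative to DMSO baseline.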

Read-out in assay [10]: Bcl-2 (BID) gene, BID (gene 637)
Put plainly: LTEA_HepaRG_BID: Life Technologies and Expression Analysis (LTEA) Assay for Bcl-2 (BID) gene using HepaRG (AID 2283476). The method in brief:
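HepaRG, 48 h exposure, 8-pt half-log series, top 100 uM, 0.5% DMSO vehicle, duplicates. Readout: BID mRNA by TaqMan qRT-PCR; housekeeping-normalized; bidirectional curve fit vs DMSO baseline.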

Read-out in the next assay: Caspase-3 (Homo sapiens) (UniProt P42574)
Put plainly: LTEA_HepaRG_CASP3: Life Technologies and Expression Analysis (LTEA) Assay for cysteine-aspartic acid protease (CASP3) using HepaRG (AID 2283477). A digest of the protocol:
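HepaRG, 48 h exposure, 8 conc. (top 100 uM, half-log steps, duplicate), 0.5% DMSO vehicle; qRT-PCR of CASP3 transcript, housekeeping-normalised (ACTB/GAPDH/POLR2A); bidirectional curve fit vs DMSO baseline.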

Read-out in assay [11]: Cytochrome P450 (CYP24A1), CYP24A1 (gene 1591)
Put plainly: LTEA_HepaRG_CYP24A1: Life Technologies and Expression Analysis (LTEA) Assay for Cytochrome P450 (CYP24A1) using HepaRG (AID 2283478). A digest of the protocol:
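qRT-PCR read-out: CYP24A1 transcript levels normalized to three housekeeping genes, bidirectional curve fits against 0.5% DMSO baseline. Human HepaRG cells treated 48 h with chemicals at eight concentrations from 100 uM in half-log steps.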

Read-out in assay [12]: Cytochrome P450 (CYP1A2), CYP1A2 (gene 1544)
Put plainly: LTEA_HepaRG_CYP1A2: Life Technologies and Expression Analysis (LTEA) Assay for Cytochrome P450 (CYP1A2) using HepaRG (AID 2283479). A digest of the protocol: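 HepaRG, 48 h exposure, top 100 uM, half-log 8-pt, 0.5% DMSO vehicle, duplicates. Readout: TaqMan qRT-PCR of CYP1A2 mRNA, housekeeping-normalized (ACTB/GAPDH/POLR2A). Gain/loss fit relative to DMSO baseline.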

Read-out in assay [13]: cysteine-aspartic acid protease (CASP8), CASP8 (gene 841)
Put plainly: LTEA_HepaRG_CASP8: Life Technologies and Expression Analysis (LTEA) Assay for cysteine-aspartic acid protease (CASP8) using HepaRG (AID 2283480). A digest of the protocol: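 qRT-PCR readout of CASP8 mRNA, normalized to three housekeeping genes, after 48 h chemical exposure of HepaRG cells; 8-point half-log series, top 100 uM, 0.5% DMSO vehicle. Bidirectional curve fitting against DMSO baseline.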

Read-out in assay [14]: Cytochrome P450 (CYP2B6), CYP2B6 (gene 1555)
Put plainly: LTEA_HepaRG_CYP2B6: Life Technologies and Expression Analysis (LTEA) Assay for Cytochrome P450 (CYP2B6) using HepaRG (AID 2283481). The method in brief: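 Read-out is CYP2B6 mRNA by TaqMan qRT-PCR, normalized to three housekeeping genes and fitted bidirectionally against 0.5% DMSO baseline. Human HepaRG cells received test chemicals for 48 h, top concentration 100 uM, half-log dilutions.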

Read-out in assay [15]: Cytochrome P450 2C19 (Homo sapiens) (UniProt P33261)
Put plainly: LTEA_HepaRG_CYP2C19: Life Technologies and Expression Analysis (LTEA) Assay for CYP2C19 using HepaRG (AID 2283482). A digest of the protocol:
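HepaRG, 48 h chemical exposure, 8-pt half-log series from 100 uM in 0.5% DMSO, duplicates. Readout: CYP2C19 mRNA by TaqMan qRT-PCR, housekeeping-normalized. Bidirectional fit vs DMSO baseline; phenobarbital 1mM as induction control.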

Read-out in a further assay: CYP2C8 (gene 1558)
Put plainly: LTEA_HepaRG_CYP2C8: Life Technologies and Expression Analysis (LTEA) Assay for CYP2C8 using HepaRG (AID 2283483). The method in brief:
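HepaRG (human liver line), 48 h chemical exposure, 8-pt half-log series from 100 uM, 0.5% DMSO vehicle. Readout: CYP2C8 transcript by qRT-PCR, housekeeping-normalized. Bidirectional fit vs DMSO baseline.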

Read-out in the next assay: CYP2C9 (gene 1559)
Put plainly: LTEA_HepaRG_CYP2C9: Life Technologies and Expression Analysis (LTEA) Assay for CYP2C9 using HepaRG (AID 2283484). The method in brief:
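HepaRG, 48 h dosing, 8-pt half-log series, top 100 uM, 0.5% DMSO vehicle. Read-out: CYP2C9 transcript by TaqMan qRT-PCR, housekeeping-normalized (ACTB/GAPDH/POLR2A). Gain or loss fitted vs DMSO baseline.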

Read-out in another assay: CYP2E1 (gene 1571)
Put plainly: LTEA_HepaRG_CYP2E1: Life Technologies and Expression Analysis (LTEA) Assay for CYP2E1 using HepaRG (AID 2283485). A digest of the protocol: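 CYP2E1 transcript was measured by TaqMan qRT-PCR in human HepaRG cultures after 48 h chemical exposure (top 100 uM, half-log steps, 0.5% DMSO vehicle). Housekeeping-gene normalization; gain or loss fitted relative to DMSO baseline.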

Active and inactive are the calls of the source. The calls were made as follows: active = hit-call score of the fitted dose curve at least 0.9, where 1 is the maximum; inactive = score below 0.9.

Chain of Apoptosis regulator Bcl-2 (Homo sapiens) (P10415 whole entry, looked up): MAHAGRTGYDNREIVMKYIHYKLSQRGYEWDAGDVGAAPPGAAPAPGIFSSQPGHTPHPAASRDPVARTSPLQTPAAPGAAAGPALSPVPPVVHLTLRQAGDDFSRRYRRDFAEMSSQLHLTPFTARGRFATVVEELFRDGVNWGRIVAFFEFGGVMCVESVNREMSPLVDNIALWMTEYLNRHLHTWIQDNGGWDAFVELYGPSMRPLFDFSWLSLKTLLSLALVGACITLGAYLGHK
Chain of Cytochrome P450 2C19 (Homo sapiens) (P33261 whole entry, looked up): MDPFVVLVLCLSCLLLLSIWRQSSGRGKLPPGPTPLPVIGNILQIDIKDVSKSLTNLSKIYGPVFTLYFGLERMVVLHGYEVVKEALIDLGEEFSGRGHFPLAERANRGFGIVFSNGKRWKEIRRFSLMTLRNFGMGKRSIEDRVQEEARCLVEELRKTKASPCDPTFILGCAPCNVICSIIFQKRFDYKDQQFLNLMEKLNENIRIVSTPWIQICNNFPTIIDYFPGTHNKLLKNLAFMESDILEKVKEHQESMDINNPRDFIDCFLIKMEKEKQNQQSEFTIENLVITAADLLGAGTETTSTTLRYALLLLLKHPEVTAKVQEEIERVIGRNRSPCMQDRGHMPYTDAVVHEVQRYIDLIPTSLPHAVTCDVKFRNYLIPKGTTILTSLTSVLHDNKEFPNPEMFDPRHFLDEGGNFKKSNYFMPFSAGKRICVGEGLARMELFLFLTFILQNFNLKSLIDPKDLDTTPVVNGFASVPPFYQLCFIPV
Chain of Caspase-3 (Homo sapiens) (P42574 whole entry, looked up): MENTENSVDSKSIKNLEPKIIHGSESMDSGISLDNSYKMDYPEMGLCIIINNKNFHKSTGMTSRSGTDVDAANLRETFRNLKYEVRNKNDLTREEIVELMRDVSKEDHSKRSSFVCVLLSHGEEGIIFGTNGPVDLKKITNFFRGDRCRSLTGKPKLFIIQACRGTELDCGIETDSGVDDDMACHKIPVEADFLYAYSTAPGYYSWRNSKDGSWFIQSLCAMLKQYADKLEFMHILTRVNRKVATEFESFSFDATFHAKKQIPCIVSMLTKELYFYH

Usually AC50 stands for the midpoint of the concentration-response curve, whichever way the signal moves. For `Nc1ccc(C(=O)O)cc1`, the compound was called inactive in assay [1], in [2], in assay [3], in assay [4], in [5] and in [6]. Besides, the call (in assay [7]; in the assay with BCL2L11 (gene 10018); in assay [8]; in assay [9]; in assay [10]; in the assay with Caspase-3 (Homo sapiens)) was inactive. For the same compound, the compound was called inactive (in [11]; in assay [13]; in assay [14]; in assay [15]; with CYP2C8 (gene 1558); with CYP2C9 (gene 1559)). In the assay with CYP2E1 (gene 1571), the result was inactive. In addition, the AC50 in assay [12] is 50 µM (active).
Consider `Cc1ccc([N+](=O)[O-])cc1N`, for which the compound was called inactive in [1], in assay [2], in assay [3], in [4], in assay [5] and in assay [6]. Moreover, the compound was classed as inactive (in assay [7]; with BCL2L11 (gene 10018); in [8]; in assay [9]; in assay [10]; with Caspase-3 (Homo sapiens)). For the same compound, the compound was classed as inactive (in assay [11]; in assay [13]; in assay [15]; with CYP2C8 (gene 1558); in the assay with CYP2C9 (gene 1559)). Moreover, the values for the AC50 (in assay [12]; in assay [14]; with CYP2E1 (gene 1571)) were 26.8 µM (active), 18.4 µM (active) and 32.4 µM (active), respectively.
Turning to `C1CNCCN1`, the outcome in assay [1], in [2], in assay [3], in [4], in assay [5] and in assay [6] was inactive. Also, the compound was classed as inactive (in [7]; with BCL2L11 (gene 10018); in assay [8]; in assay [9]; in [10]; in the assay with Caspase-3 (Homo sapiens)). Besides, the outcome (in [11]; in [12]; in assay [13]; in assay [14]; in [15]; in the assay with CYP2C8 (gene 1558)) was inactive. The result with CYP2C9 (gene 1559) and in the assay with CYP2E1 (gene 1571) was inactive.

Values taken from PubChem BioAssay (EPA / NIEHS).
